Screening results from PubChem.
ALOX12 inh: inhibitors of human 12S-lipoxygenase ALOX12. P18054. purified 12hLO, xylenol orange hydroperoxide absorbance. Potency, µM (doses to about 108 µM), for inactives: at the highest dose activity change, negative = inhibition, most hits filed as inhibitors. actives 1.1% (n = 580,000). AID 1671190
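Hydroperoxide product was detected by ferrous iron/xylenol orange as the 573 to 405 nm absorbance ratio. Arachidonic acid at 40 uM (final) was turned over for 30 min at room temperature by 150 nM human 12hLO, pH 7.0 Hepes buffer, after 15 min compound preincubation.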
Sfp inh: inhibitors of Bacillus subtilis Sfp phosphopantetheinyl transferase | Potency, µM, for inactives: largest response in the series, negative = inhibition, actives largely listed as inhibitors | actives 3.5% (n = 310,000) | Biochemical Sfp PPTase activity, qHTS;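 note: the enzyme is Sfp with the accession as filed and its product quenches rhodamine fluorescence; 0% = enzyme reaction without inhibitor and -100% = no enzyme wells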
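Fluorescence-quenching assay with 15 nM Sfp, 5 uM rhodamine-CoA and 12.5 uM BHQ-2-labelled ybbR peptide in pH 7.6 Hepes/MgCl2 buffer. Enzyme was pre-incubated with compound for 15 min at room temperature. Rate was taken from the 30-min fluorescence change (525/598 nm).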
PLK1 PBD block: blocks phosphopeptide binding to human PLK1 polo-box domain. P53350. Plk1 PBD binding of FITC phosphopeptide, fluorescence polarization. Potency, µM, inactives show max response, negative = inhibition, most hits filed as inhibitors. actives 2.8% (n = 360,000); note: series mostly up to about 57 µM; nearly all actives have a fitted effect of over 65% in size
VDR inhibitor: vitamin D3 receptor (human) inhibition. P11473. VDR-SRC2-3 peptide fluorescence polarization, 2 h. Potency, µM, without a hit: max response, negative = inhibition, hits mostly inhibitors. actives 0.93% (n = 400,000). AID 504847
Target sequence (P11473 whole entry, looked up): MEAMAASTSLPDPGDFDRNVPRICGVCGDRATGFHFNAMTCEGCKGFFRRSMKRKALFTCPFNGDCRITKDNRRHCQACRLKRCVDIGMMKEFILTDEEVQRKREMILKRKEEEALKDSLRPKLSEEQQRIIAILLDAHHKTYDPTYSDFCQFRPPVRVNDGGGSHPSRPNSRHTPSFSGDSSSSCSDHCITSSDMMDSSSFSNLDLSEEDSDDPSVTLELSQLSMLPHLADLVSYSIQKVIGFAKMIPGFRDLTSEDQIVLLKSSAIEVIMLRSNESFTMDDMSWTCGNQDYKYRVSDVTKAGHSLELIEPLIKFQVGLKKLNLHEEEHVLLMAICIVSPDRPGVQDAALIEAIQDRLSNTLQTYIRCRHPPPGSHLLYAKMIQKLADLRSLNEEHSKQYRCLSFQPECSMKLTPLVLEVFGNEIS
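Two reagent solutions held at 4 deg C in the dark were dispensed, compounds pinned at 23 nl, and the mixture incubated 2 h at room temperature. Read-out: fluorescence polarization of VDR–SRC2-3 peptide binding.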
The depositor's hits bear a star; u = inconclusive; x = no result given; ! = a repeat was not active; [ ] = another dose, or the depositor's remark. Sampled rows, rich in hits. Any-hit rate of the full collection: about 4.2%. Calls come from the whole dose curve; as a rule, active = well fitted curve in the direction sought with a large enough effect; inconclusive = small, poorly fitted or top-dose-only effect, or another doubt; inactive = no such curve, though single readings can be large; an effect the other way counts as inactive or inconclusive. Unless noted, % is set by controls: 0 for no effect and ±100 for the full control effect; potency is the fitted concentration of half-maximal effect.

SMILES | ALOX12 inh | Sfp inh | PLK1 PBD block | VDR inhibitor
N#Cc1ccc(CS(=O)(=O)NCc2ccccc2)cc1 | 8% | x | x | x
COC(=O)c1ccc(-c2noc(CN3CCCCC3c3nccn3C)n2)cc1 (centres undefined) | -13% | 7% | -11% | 8%
O=C(c1cc(COc2ccc(F)cc2Cl)on1)N1CCN(C2CCCCC2)C(=O)C1 | -3% | -9% | 3% | -9%
CN(C)CCNc1ccc(CO)c2sc3ccc(O)cc3c(=O)c12 | -25% | x | -10% | -18%
CSc1ccccc1C(=O)Nc1ncn[nH]1 | 11µM* | 56µM* | -22% | -15%
Cc1cc(C)nc(SCNC(=O)c2ccc(Cl)cc2)n1 | 26% | 56µM* | -9% | -2%
Cc1nc(SCc2ccc([N+](=O)[O-])cc2)n[nH]1 | 0% | 25% | -16% | 14%
COc1ccc(C(=O)N2CCC(N3Cc4ccccc4C3=O)CC2)cc1 | 8%[6.33 µM] | x | x | x
Cc1cccc(NC(=O)c2cc(N3CCOCC3)nc3ccccc23)c1 | 65% | -1% | -3% | 13%
COc1ccc(C2C=C(c3cccs3)Nc3nc(CCCO)nn32)cc1 (centres undefined) | x | 16µM* | x | x
COc1ccc(C)cc1-n1c(SCC(=O)NC2CC2)nc2ccccc2c1=O | 313% | x | 4% | 2%
CCOCCn1c(CN2CCCC(C)C2)nc2c1c(=O)n(C)c(=O)n2C (centres undefined) | 7%[57.4 µM] | 5% | -4% | -2%
C#CCNC(=O)/C=C/c1ccc(C)s1 | -1% | x | x | x
CCOC(=O)/C(C#N)=C1\CCCN1CC(N)=S | -23% | 35µM* | 21µM* | u
c1coc(-c2nc3cc4ccccc4cc3nc2-c2ccco2)c1 | x | x | x | 22µM*
COc1ccc(NC(=O)c2cc(-c3ccccc3O)on2)cc1OC | 0.63µM* | x | x | x
Cc1ccc(OC2(C(=O)N3CCCC3c3nccs3)CCNCC2)cc1 (centres undefined) | 18µM* | x | x | x
O=C(O)c1cccc(NC(=S)NC(=O)c2ccc(-c3ccc(Cl)cc3)o2)c1 | 13µM* | u | u | -5%
Cc1ccc(OC2(C(=O)NC(C)c3cn4ncsc4n3)CCNCC2)cc1 (centres undefined) | 14µM* | x | x | x
C(=N\Nc1ccccc1)/c1ccc(N2CCOCC2)cc1 | 14µM* | -2% | -5% | 2%
CC(=O)N1CCN(Cc2cc(=O)oc3cc(C)cc(C)c23)CC1 | -1% | x | -20% | x
COc1ccc(CCN(Cc2ccccn2)C(=S)Nc2cccc(SC)c2)cc1OC | 0% | 45µM* | -15% | 9%
COc1ccc(CC(=O)NCc2ccc3c(c2)OCO3)cc1 | 112% | 5% | 24µM* | 5%
Cc1ccc(C(=O)C2=C(O)C(=O)N(Cc3ccco3)C2c2cccc(Cl)c2)o1 (centres undefined) | 25µM* | -24% | -12% | u
Cc1ccn2c(c1)nc(=S)n2C(=O)c1ccccc1 | -21% | -17% | 21µM* | -5%
SMILES | ALOX12 inh | Sfp inh | PLK1 PBD block | VDR inhibitor
Cc1ccccc1NC(=O)c1ccc(S(=O)(=O)N2CCCC2)cc1 | -24% | 11% | 2% | 6%
COc1ccc(CC(N)c2csc(Nc3cc(NCc4ccco4)ncn3)n2)cc1 (centres undefined) | u | x | -9% | x
O=C(CSc1nc2[nH]ncc2c(=O)[nH]1)Nc1ccccc1F | -18% | x | 3% | -7%
O=C(O)c1cccnc1SCc1cn2cc(Br)ccc2n1 | u | -6% | 12µM* | u
CCCCn1c(O)c(N=Nc2ccccn2)c2ccccc21 | -17% | u | 4% | 0%
COc1ccccc1CNc1cncnc1 | 29% | 5% | -18% | -16%
O=c1c2c(CO)c(-c3ccccc3)nn2ccn1Cc1cccc(C(F)(F)F)c1 | 31% | x | x | x
Cc1noc(C)c1S(=O)(=O)Nc1ccc2c(c1)C(=O)N([C@H](C)CO)C[C@H](C)[C@@H](CN(C)C(=O)Nc1ccc(C(F)(F)F)cc1)O2 | -27% | x | -12% | 17%
Cc1ccc(N2C3=C(C(=O)CC(C)(C)C3)C(c3cn(C)nc3C)C3=C2CC(C)(C)CC3=O)cc1 | -19% | x | 3.8µM* | 20µM*
CC1(C)CC(=O)C(=CN2CCOCC2)C(=O)C1 | -13% | -30% | -17% | 0%
O=S(=O)(NCC1CCCO1)c1ccc(-c2ccc(Cl)cc2)cc1 (centres undefined) | -10% | -11% | -3% | -2%
CC(C)CCN=Cc1c(O)n(-c2ccccc2)c(=O)c2ccccc12 | 9% | 56µM* | -6% | 0%
Brc1ccc(-c2nn3c(-c4ccccn4)nnc3s2)o1 | 0% | 8.9µM* | -15% | 8%
